In PubChem BioAssay AID463173 (ICCB-Longwood Screening Facility, Harvard Medical School, 2010):
The campaign covered roughly 52,000 compounds. About 1,700 (3.3%) were called active. Rule as the data show it: active = survival mostly below about 52% (no sharp cut-off); inactive = mostly above about 56%. This excerpt belongs to a sample that is enriched for actives.

Tested on: Wild type
Assay: growth inhibition of S. aureus wild type versus tarO mutant, primary screen, teichoic acid synthesis inhibitors, RN4220, OD600 (AID 463173)
Conditions: S. aureus RN4220 wild type/DeltatarO growth, OD600, 18 h, active compounds read low, screened at 18.75 µg/mL (by protocol)

SMILES | survival
O=C(CN(C1CCCCC1)S(=O)(=O)c1ccccc1)N1CCCCC1 | 101% (inactive)
Cc1ccc(N2CCN(C(=O)c3c(C)oc4ncnc(N5CCOCC5)c34)CC2)c(C)c1 | 83% (inactive)
Cc1nc2ccccc2c(=O)n1CC(C)C | 106% (inactive)
CCOc1ccc(CCNC(=O)c2cnc3c(-c4ccccc4)c(C)nn3c2C)cc1OCC | -3% (active)
COc1cccc(NC(=O)Cn2cc(C(=O)C3CCCCC3)c3ccccc32)c1 | 73% (inactive)
COc1ccc(OCc2nc3ccccc3n2Cc2ccccc2Cl)cc1 | 72% (inactive)
CC1Cn2cc(C(=O)Nc3cccc(C(F)(F)F)c3)c(=O)c3c(Cl)ccc(c32)O1 (stereo not drawn) | 89% (inactive)
O=C(Nn1c(Cc2ccccc2)nc2ccccc2c1=O)c1ccco1 | 107% (inactive)
CCCCNc1cc(NC2CCCCC2)c2c3c(onc13)-c1ccccc1C2=O | 117% (inactive)
Cc1ccc(N2CCN(S(=O)(=O)c3ccc(-n4cnnn4)cc3)CC2)c(C)c1 | 97% (inactive)
CCCN(C(=O)c1cc2c(s1)-c1c(C)cccc1OC2)c1ccc(OCC)cc1 | 95% (inactive)
CC(=O)c1cccc(-n2c(=O)c3c4c(sc3n(Cc3ccccc3Cl)c2=O)CN(C(C)=O)CC4)c1 | 88% (inactive)
COC(=O)c1scc(-c2ccc(C)cc2)c1S(=O)(=O)N1CCN(c2cccc(OC)c2)CC1 | 53% (inactive)
Cc1ccc(Nc2cc(-c3ccccc3)nc(C)n2)cc1 | 37% (inactive)
O=C(Nc1ccc2nc(-c3ccccc3)[nH]c2c1)c1ccco1 | 1% (active)
CCOC(=O)c1cc(S(=O)(=O)Nc2cc(OC)ccc2OC)[nH]n1 | 123% (inactive)
CCOc1ccc(-c2cnc(NCc3ccc(OC)cc3OC)n2C)cc1 | 68% (inactive)
Cc1ccc(S(=O)(=O)NCC(c2ccc(N(C)C)cc2)N2CCCC2)cc1 (stereo not drawn) | 88% (inactive)
CCOC(=O)c1c(Oc2ccc(OC)cc2)nnc(-c2ccccc2)c1-c1ccccc1 | 91% (inactive)
CCCCNc1nc2c(c(=O)n(Cc3ccc(Cl)cc3)c(=O)n2C)n1C | 70% (inactive)
Cc1cccc(-c2noc(-c3cccnc3NCc3ccccc3Cl)n2)c1 | 79% (inactive)
O=C(Nc1ccc(C(=O)N2CCN(c3cccc(Cl)c3)CC2)cc1)c1nsc2ccccc12 | 63% (inactive)
Cc1ccc(CN2c3ccccc3-c3nc(SCC(=O)NCc4ccccc4)ncc3S2(=O)=O)cc1 | -1% (active)
CCCN(c1ccc(C(C)C)cc1)S(=O)(=O)c1ccc2c(c1)oc(=O)n2CC(=O)OCC | 73% (inactive)
CCCc1noc(-c2ccc(N3CCCCC3)c([N+](=O)[O-])c2)n1 | 77% (inactive)

SMILES | survival
CCCOC(=O)CSc1ncnc2sc3c(c12)CCC(C)C3 (stereo not drawn) | 7% (active)
Cc1cc(Nc2cccc(C(F)(F)F)c2)nc2ccc(NC(=O)Cc3ccc(Cl)cc3)cc12 | 78% (inactive)
Fc1ccc(C(NCCc2ccccc2)c2nnc(-c3ccccc3Cl)o2)cc1 (stereo not drawn) | 94% (inactive)
COc1ccc(-n2cc(C(=O)N(C)c3cc(C)ccc3OC)c3ccccc3c2=O)cc1 | 114% (inactive)
CC(CNC(=O)c1csc2c1CCCCC2)c1ccccc1 (stereo not drawn) | 0% (active)
CCC1=Nc2cc(C(=O)NCCN(CC)CC)ccc2Sc2ccccc21 | 93% (inactive)
Cc1ccc(Nc2c(-c3ccc(C)o3)nc3cccc(C)n23)cc1 | 21% (active)
Cc1cccc(-n2c(SCC(=O)Nc3ccccc3Cl)nc3n[nH]c(C)c3c2=N)c1 | 72% (inactive)
CC(C)Cn1c(=O)c2ccccc2n2c(CCC(=O)NCc3ccc(Cl)cc3)nnc12 | 92% (inactive)
COc1ccc(N2CCN(C(CNC(=O)CC(C)C)c3ccc4c(c3)OCO4)CC2)cc1 (stereo not drawn) | 83% (inactive)
CCN(C(=O)CSc1nnc(-c2ccc(Cl)cc2)o1)c1ccccc1 | 66% (inactive)
COCCNC(=O)CSc1c2c(nc3cc(Cl)ccc13)CCCC2 | 71% (inactive)
COC(=O)c1c(NC(=O)COc2c(C)cccc2C)sc2c1CCCC2 | 6% (active)
Cc1ccc2c(c1)C(=O)C(=O)N2Cc1ccc(OCCC(C)C)cc1 | 79% (inactive)
CCc1ccc(Cn2c(CNS(=O)(=O)c3ccc(Cl)s3)nc3cccnc32)cc1 | 53% (inactive)
Cc1ccc(N(C(=O)c2cccc(C)c2)S(=O)(=O)c2ccc(Cl)cc2)cc1 | 65% (inactive)
Fc1ccc([C@@H]2Nc3ccccc3[C@@H]3C=CC[C@@H]32)cc1 | 88% (inactive)
CCc1ccccc1Nc1nc2ccccc2n2cnnc12 | 147% (inactive)
Cc1ccc(-n2ncc(C(=O)NCCN3CCCC3)c2C2CCN(C(=O)OC(C)(C)C)CC2)cc1 | 153% (inactive)
Cc1ccc(C(=O)Nc2nnc(S(=O)(=O)N3c4ccccc4CC3C)s2)cc1 (stereo not drawn) | 38% (inactive)
CCCOc1ccc(-c2nc(N3CCC(C)CC3)c3ccccc3n2)cc1 | -2% (active)
COc1ccc(-n2ccnc(NCc3ccccc3Cl)c2=O)cc1OC | 71% (inactive)
CCCN1CCc2nc(SCC(=O)Nc3ccc(C)c(Cl)c3)[nH]c(=O)c2C1 | 99% (inactive)
Cc1ccc(S(=O)(=O)c2nc(-c3cccc(C)c3)oc2N2CCCCC2)cc1 | 2% (active)
CCN1CCN(c2ncc3c(n2)CCN(Cc2ccccc2C)C3)CC1 | -3% (active)

SMILES | survival
CN(Cc1ccccc1)C(=O)c1cc(-c2cccc(Cl)c2)on1 | -15% (active)
COc1ccccc1-c1nn(CCC(=O)Nc2ccccc2)c2nc(C)cc(C)c12 | 86% (inactive)
O=C(NCc1ccc(F)cc1)c1ccc2oc(=O)n(Cc3ccccc3)c2c1 | -4% (active)
CCOC(=O)c1ccc(Nc2nc3nonc3nc2NCc2ccco2)cc1 | 35% (inactive)
Cc1ccc2c(c1)sc1nc(-c3cc4ccccc4oc3=O)cn12 | 76% (inactive)
N#Cc1c(C(F)(F)F)cc(-c2cccs2)nc1SCC(=O)Nc1ccc(Cl)cc1 | 78% (inactive)
Cc1cc(C)nc(NS(=O)(=O)c2ccc(NC(=O)c3ccccc3O)cc2)n1 | 127% (inactive)
COc1ccc(-c2cc(C(=O)Oc3cccc(C)c3)c3ccccc3n2)cc1 | 3% (active)
CC(C)Oc1ccc(CNS(=O)(=O)c2cnc(N)nc2)cc1 | 111% (inactive)
Cc1cccc(C)c1Nc1c(-c2ccccn2)nc2c(C)cccn12 | 77% (inactive)
CSc1nc(Nc2ccc(C)cc2C)cc(-c2ccccc2)n1 | 50% (inactive)
COc1ccc(CC(=O)NCCc2csc(-c3ccc(C(F)(F)F)cc3)n2)cc1 | -6% (active)
COc1ccc(S(=O)(=O)c2c(C)c(NS(=O)(=O)c3ccccc3)cc(C)c2O)cc1 | 90% (inactive)
Cc1cc(OCCCn2c(CCNC(=O)C3CCCCC3)nc3ccccc32)ccc1Cl | 0% (active)
Cc1ccc(S(=O)(=O)c2nc(-c3ccccc3Cl)oc2N2CCCCCC2)cc1 | 20% (inactive)
COCCNC(=O)c1cc(-c2cccc(Cl)c2)on1 | 136% (inactive)
CCOc1ccccc1NC(=O)CCn1nc(C)c(S(=O)(=O)N2CCCCC2)c1C | 76% (inactive)
COC(=O)c1ccc(NC(=O)CC2C(=O)N(c3cccc(OC)c3)C(=O)N2C(C)C)cc1 (stereo not drawn) | 78% (inactive)
CCOC(=O)c1ccc(NC(=O)CC2C(=O)N(c3ccc(F)cc3)C(=O)N2Cc2ccc(C)cc2)cc1 (stereo not drawn) | 61% (inactive)
Cc1ccc(C)c(S(=O)(=O)n2nnc3ccccc32)c1 | 104% (inactive)
COc1cccc(-c2cc(C(=O)N3CCN(c4ccc(F)cc4)CC3)no2)c1 | 78% (inactive)
COc1ccc(NC(=O)c2ccco2)cc1NC(=O)c1ccc(C)c(C)c1 | 69% (inactive)
CCc1nnc(SCc2c(F)cccc2Cl)c2cc3sccc3n12 | 88% (inactive)
COc1ccc2c(c1)c1c(c(=O)n(CCc3ccccc3)c(=O)n1Cc1ccccc1)n2C | 57% (inactive)
CCNC(=O)C1CCN(c2nc3ccccc3nc2C(F)(F)F)CC1 | 148% (inactive)

SMILES | survival
O=C(NCCCN1CCN(c2ccccc2F)CC1)c1sc2ncccc2c1-n1cccc1 | 81% (inactive)
CCn1c2ccccc2c2cc(CN3CCN(Cc4ccccc4C)CC3)ccc21 | -1% (active)
Cc1cccc(-n2nc(C)c(C(=O)N3CCN(c4ccccc4)CC3)c2-n2cccc2)c1 | 53% (inactive)
CCn1ccc2c(OCC(=O)Nc3ccccc3C(F)(F)F)cccc2c1=O | 80% (inactive)
N=c1nc(N)nc2n1NC(c1ccc(F)cc1)=CS2 | 108% (inactive)
Cc1ccc(Sc2c(C)nn(C(=O)c3ccc(Br)cc3)c2C)cc1 | 13% (active)
Cc1cccc(C(=O)Nc2cccc(OCc3cc(=O)n4ccccc4n3)c2)c1 | 72% (inactive)
CC(=O)Nc1c(C)nn(-c2ccccc2)c1N1CCC(C(=O)Nc2ccc(C)cc2Cl)CC1 | 71% (inactive)
Clc1ccc(CCNC(c2ccc(Cl)cc2)c2nnc(-c3ccccc3)o2)cc1 (stereo not drawn) | 86% (inactive)
Cn1nnc2c(N3CCN(c4ccccc4)CC3)ncnc21 | 88% (inactive)
Cc1ccc(-c2nnn3c2nc(NC2CCC(C)CC2)c2ccccc23)cc1 (stereo not drawn) | 4% (active)
CCOc1ccc(-c2cc(NC(=O)Nc3ccccc3C(F)(F)F)c(C(=O)OC)s2)cc1 | 72% (inactive)
Cc1ccccc1CN1C(=O)C(O)(CC(=O)c2cccc(Br)c2)c2ccccc21 (stereo not drawn) | 10% (active)
Cc1ccsc1CN(Cc1ccco1)C(=O)c1ccc(Cl)cc1 | 65% (inactive)
CCC(=O)Nc1ccc2c(c1)C(=O)OC2 | 110% (inactive)
Cc1nn2c(-c3ccco3)ccnc2c1-c1ccc(F)cc1 | 75% (inactive)
COc1cccc(NC(=O)Cn2c(=O)n(Cc3ccc4c(c3)OCO4)c(=O)c3oc4ccccc4c32)c1 | 80% (inactive)
CC(C)(C)Sc1ccc(SC#N)s1 | 23% (active)
Cc1ccc(Cn2c(CCNC(=O)c3cccc(C)c3)nc3ccccc32)cc1 | 68% (inactive)
COc1cccc(NC(=O)CSc2nccn2C2CCCC2)c1 | 73% (inactive)
COc1ccccc1CCNC(=O)Cn1ccc2cc(S(=O)(=O)N3CCCCC3)ccc21 | 87% (inactive)
CCc1ccccc1N1CC(c2nc3ccccc3n2CCCCOc2ccccc2OC)CC1=O (stereo not drawn) | 93% (inactive)
COCCn1c(SCC(=O)c2c[nH]c3ccccc23)nc2cc(C(=O)NC(C)C)ccc2c1=O | 14% (active)
